m5-HT2A agonist: agonists of mouse serotonin 5-HT2A receptor (HTR2A); P35363; CHO-K1 mHTR2A beta-arrestin complementation, luminescence; percent of 30 µM serotonin response; activation, % at 7.6 µM; actives 0.66% (n = 360,000);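 active = activation above a run cutoff, the mean activation of all tested compounds plus 3 SD, cut at about 14% in these data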
HTR5A ag ctr: HTR5A agonism, opioid heterodimer counter-screen | P47898 | HTR5A agonist assay, luminescence, cell-based | activation, % at 9.3 µM | actives 0.61% (n = 340,000) | AID 504692; in the data active = activation mostly above about 9.5%, no sharp cut-off; inactive = mostly below about 7.6%
Target sequence (P47898 whole entry, looked up): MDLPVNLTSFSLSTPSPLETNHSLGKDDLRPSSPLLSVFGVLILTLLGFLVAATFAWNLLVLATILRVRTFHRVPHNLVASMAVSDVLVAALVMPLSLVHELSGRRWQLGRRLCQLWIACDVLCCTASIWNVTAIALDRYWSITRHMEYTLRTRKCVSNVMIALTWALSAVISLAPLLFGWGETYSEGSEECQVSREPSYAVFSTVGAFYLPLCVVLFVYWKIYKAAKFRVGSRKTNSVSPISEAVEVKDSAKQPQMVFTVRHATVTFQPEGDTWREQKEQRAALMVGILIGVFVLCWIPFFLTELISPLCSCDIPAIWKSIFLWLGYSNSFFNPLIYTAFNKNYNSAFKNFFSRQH
OPRM1-OPRD1 inv: inverse agonists of human mu-delta opioid receptor heterodimerization. P35372+P41143. cell-based MOR-DOR heterodimer luminescence, inverse agonism. inhibition, % at 9.3 µM. actives 0.21% (n = 340,000). AID 504357; in the data active = inhibition above about 22%, passing the limit was not always enough
sPLA2-III inh: Inhibits HGIII-sPLA2 liposome hydrolysis, primary screen; Q9NZ20; QFRET BODIPY PC-A2 liposome hydrolysis, fluorescence; inhibition, % at 12.2 µM; actives 0.56% (n = 370,000);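 active = inhibition above mean plus 3 SD of compounds lying within the high and low control bounds, cut at about 19% in these data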
HTR5A inv ag: HTR5A inverse agonism, opioid heterodimer counter-screen | AID 504634 | HTR5A cell line, luminescence | inhibition, % at 9.3 µM | actives 0.083% (n = 340,000); in the data active = inhibition mostly above about 23%, no sharp cut-off; inactive = mostly below about 18%
MOR-DOR ag: agonists of human mu-delta opioid receptor heterodimerization; actives 0.3% (n = 340,000); AID 504326; cells, OPRM1-OPRD1 heterodimerization, luminescence; activation, % at 9.3 µM; in the data active = activation above about 18%
Numbers stand for hits; . = inactive; / = no result given. The list is not random: actives were taken first. Their share in the collection is about 2.2%.

SMILES	m5-HT2A agonist	HTR5A ag ctr	OPRM1-OPRD1 inv	sPLA2-III inh	HTR5A inv ag	MOR-DOR ag
Cc1cccc(NC(=O)CN2CCOCC2)c1C	.	9.8	.	.	.	.
CC(C)(C)c1ccc(C(=O)c2c[nH]c(C(=O)NCCc3ccccn3)c2)cc1	.	9.4	.	.	.	.
CCCCC(=O)N(Cc1ccccc1)c1ccccc1C(=O)Nc1cc(OC)ccc1OC	/	/	/	.	/	/
Cc1ccc(OCC(O)Cn2c(=N)n(Cc3ccccc3)c3ccccc32)cc1 (stereo unspecified)	.	12	.	.	.	.
COCCCN1C(=O)[C@H](CC(=O)N2CCN(C(=O)C3CC3)CC2)[C@]2(C(=O)OC)CCCCC=C12	/	/	/	.	/	/
COc1ccc(-n2c(SCc3nc4ccccc4[nH]3)nc3ccccc3c2=O)cc1	/	/	/	.	/	/
CN1CC=C(c2ccc(C(F)(F)F)cc2)N(c2ccc(Br)cc2)C1=O	/	/	/	.	/	/
COC(=O)[C@]12CCCCC=C1N(Cc1ccc(OC)cc1)C(=O)[C@@H]2CC(=O)NCCCN1CCCC1=O	/	/	/	.	/	/
CS(=O)(=O)c1ncc(Cl)c(C(=O)Nc2ccc(OC(F)F)cc2)n1	.	.	34.5	/	.	.
Cc1cc(OCC(=O)Nc2ccncc2)cc(C)c1Br	.	12.6	.	.	.	.
Oc1ccc2c(c1)oc1cc(O)ccc12	.	.	.	.	.	.
CCN1C(Nc2ccccc2)=NC[C@@H]1C	.	13	.	.	.	.
CC(C)C[C@H]1COc2cccc(F)c2S(=O)(=O)N1C	/	/	/	.	/	/
COc1ccc(Cn2cc3c(-c4ccc(F)cc4)nnc-3c3cc(OC)c(OC)cc32)cc1	.	.	.	.	.	.
CN(Cc1ccccc1)C(=O)C1CCN(S(=O)(=O)c2cc([N+](=O)[O-])ccc2Cl)CC1	.	13.4	.	.	.	.
CN(CCCOC(=O)c1occ2ccccc12)C1CN(Cc2cn(Cc3ccccc3Cl)nn2)S(=O)(=O)C1 (stereo unspecified)	/	/	/	.	/	/
CN(C)S(=O)(=O)c1ccc(C(=O)OCC(=O)N2CC3(C)CC2CC(C)(C)C3)cc1 (stereo unspecified)	.	13	.	.	.	.
CCOC(=O)C1=C(C(=O)OCC)C2N(Cc3ccc(Br)cc3)c3ccccc3[C@@]23C[C@@H](C(=O)OC)N(S(=O)(=O)c2ccc(Br)cc2)C3=N1 (stereo partly specified)	/	/	/	.	/	/
COc1ccc(-c2cc(C(F)F)n3ncc(C(=O)n4ccnc4C)c3n2)cc1	.	.	.	25	.	.
COc1cccc(OCC(=O)N2CCCc3ccccc32)c1	.	10.4	.	.	.	.
COc1ccc(/C=N\NC(=O)Cc2cccs2)c(OC)c1OC	/	/	/	.	/	/
O=C(Cc1ccccc1)NCc1ccncc1	.	.	.	.	.	.
COc1cc(OC)cc(C(C)c2ccc(-c3ccccc3)cc2)c1 (stereo unspecified)	/	/	/	.	/	/
CCOC(=O)N1CCC(NC(=O)CSCc2nc(-c3ccc(OC)cc3)oc2C)CC1	.	11.2	.	.	.	.
COC(=O)[C@]12C[C@H](CC(=O)NCCCCc3ccccc3)C(=O)N(Cc3ccccc3)C1=C[C@H](C(C)C)O[C@@H]2C1CC1	/	/	/	.	/	/
SMILES	m5-HT2A agonist	HTR5A ag ctr	OPRM1-OPRD1 inv	sPLA2-III inh	HTR5A inv ag	MOR-DOR ag
OC12CC3C[C@H](C1)C(N1CCOCC1)[C@@H](C3)C2 (stereo partly specified)	.	10.2	.	.	.	.
O=S(=O)(NCc1ccccc1F)c1cccc(S(=O)(=O)N2CCOCC2)c1	.	.	.	.	.	.
COc1ccc(CN2C(=O)[C@]3(NCCc4c3[nH]c3ccc(OC)cc43)c3cc(F)ccc32)cc1	/	/	/	.	/	/
CCn1c(Cc2cccs2)nnc1SCC(=O)Nc1ccccc1-c1ccccc1	/	/	/	.	/	/
Cc1cccc(NC(=S)N2CCCCCC2)c1C	.	.	.	.	.	.
CCc1cc(C(=O)c2ccc(C)cc2)c(NC(=O)CCl)s1	.	.	.	.	.	.
COc1cc(C2c3cc4c(cc3OC(Nc3ccc(C(=O)O)cc3)C2C)OCO4)cc(OC)c1OC (stereo unspecified)	.	.	.	.	.	.
CCc1ccc(N(CC(=O)NCc2ccc(F)cc2)C(=O)c2csnn2)cc1	.	9.4	.	.	.	.
COc1ccc(CN2c3c(Br)cccc3C(=O)CS2(=O)=O)cc1	.	.	.	/	17.4	.
Fc1ccc(/C=C2\CCCC3=C2Nc2ncnn2C3c2ccc(F)cc2)cc1 (stereo unspecified)	.	10	.	.	.	.
CCCC(=O)NC(c1ccc(Cl)cc1Cl)c1ccc2cccnc2c1O (stereo unspecified)	.	.	.	26.4	.	.
COc1ccc(CC(=O)Nc2ccc(-c3nc4cc(C)ccc4o3)c(O)c2)cc1OC	.	13.7	.	.	.	.
CC(C)(C)c1ccc(C(=O)NCCC(=O)N2CCN(c3ncccn3)CC2)cc1	17	.	.	.	.	.
O=C(CN(Cc1ccccc1)C(=O)CCl)c1cccc(Br)c1	.	37.8	.	.	.	33.2
COc1ccccc1C(=O)NC1CCCCN(Cc2cccc(C(F)(F)F)c2)C1=O (stereo unspecified)	/	/	/	.	/	/
COc1ccc(C2C(C#N)=C(C)NC3=C2C(=O)CC(C)(C)C3)cc1 (stereo unspecified)	.	.	.	.	.	.
CCOC(=O)C(=CNc1ccc(NC2=NCC(C)S2)cc1)C(=O)OCC (stereo unspecified)	.	9.8	.	.	.	.
Cc1cccc(NC(=S)N2CCOCC2)c1C	.	11.3	.	.	.	.
O=C(CSC1CN(C(c2ccccc2)c2ccccc2)C1)N/N=C/c1ccc(Cl)cc1Cl	.	12.2	.	.	.	.
OC(c1ccc(F)c(F)c1)c1nc(-c2cccc(C(F)(F)F)c2)cs1 (stereo unspecified)	.	/	/	.	/	/
O=C(NCc1ccccc1Cl)c1ccc[nH]1	.	12.7	.	.	.	.
NC(=O)c1sc2nc3c(c(-c4ccc(Cl)cc4)c2c1N)CCCC3	.	.	.	.	.	.
CC1Cc2ccccc2N1C(=O)COC(=O)c1ccccc1NCCO (stereo unspecified)	.	.	.	.	.	.
COC(=O)c1cc(S(=O)(=O)N2CCC(C)CC2)ccc1F	.	9.7	.	.	.	.
O=C(NC(C(=O)O)c1ccccc1)c1ccc(S(=O)(=O)N2CCOCC2)cc1 (stereo unspecified)	.	12	.	.	.	.
SMILES	m5-HT2A agonist	HTR5A ag ctr	OPRM1-OPRD1 inv	sPLA2-III inh	HTR5A inv ag	MOR-DOR ag
CC(C)CC(C(=O)N1CCOCC1)N1Cc2ccccc2C1=O (stereo unspecified)	.	12	.	.	.	.
COc1ccccc1OCCC(=O)OCC(=O)Nc1ccc2c(c1)OCCO2	.	8.6	.	.	.	.
N/C(=N\C(=S)Nc1ccccc1)c1ccccc1	.	.	.	.	.	.
Cn1c(/C=N/Nc2nc3ccccc3[nH]2)nc2ccccc21	.	.	.	49	.	.
CCn1c(COc2ccc(C)cc2)nnc1SCC(=O)Nc1ccccc1-c1ccccc1	/	/	/	.	/	/
O=C1NC2(CCCCC2)C(=O)N1CC(=O)N1CCc2ccccc21	.	11	.	.	.	.
COc1cc(/C=C2\SC(=S)N(NC(=O)c3ccc(O)c(OC)c3)C2=O)ccc1O	.	.	.	.	.	.
O=C(c1cccc(Cl)c1)N1CCN(c2ccnc3cc(Cl)ccc23)CC1	/	/	/	.	/	/
